Drawing on PubChem BioAssay (NCATS), this text covers Potency for 15 molecules.

Results filed as inconclusive are left out. The source made the active and inactive calls. Calls follow the shape of the dose curve; as a rule, active = well fitted curve in the direction sought with a large enough effect; inconclusive = small, poorly fitted or top-dose-only effect, or another doubt; inactive = no such curve, though single readings can be large; an effect the other way counts as inactive or inconclusive.

A short description of assay [1]: Quantitative High-Throughput drug screen in 47 multiple myeloma cell lines against the NCATS MIPE library collection: KHM11_PLB cell viability assay (AID 1918962). Also: nearly all actives have a fitted effect of over 35% in size. In short, it runs like this:
(§1)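 CellTiter-Glo luminescence (ATP) after 48 h compound exposure, 37C/5% CO2; 500 cells/well; MIPE 4.0 approved/investigational drugs pinned in; DMSO = 100%, media only = 0% viability.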

Assay [2] is described as follows: Quantitative High-Throughput drug screen in 47 multiple myeloma cell lines against the NCATS MIPE library collection: JIM3_ECACC cell viability assay (AID 1918963; also: nearly all actives have a fitted effect of over 35% in size). In short, it runs like this:
as §1

Assay [3] is described as follows: Quantitative High-Throughput drug screen in 47 multiple myeloma cell lines against the NCATS MIPE library collection: JIM1_ECACC cell viability assay (AID 1918964). In short, it runs like this:
(§2)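 Luminescent ATP measurement with CellTiter-Glo gives viability, scaled between DMSO-only wells (100%) and media-only wells (0%). Cells, 500 per well, faced library compounds for 48 hours at 37C.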

Assay [4] is described as follows: Quantitative High-Throughput drug screen in 47 multiple myeloma cell lines against the NCATS MIPE library collection: INA6_PLB cell viability assay (AID 1918965; also: nearly all actives have a fitted effect of over 55% in size). In outline:
(§3)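 Myeloma cells (500 per well) were exposed to MIPE 4.0 compounds by pin transfer and incubated 48 hours at 37C, 5% CO2. Viability was read as ATP by CellTiter-Glo luminescence, normalised to DMSO (100%) and media-only (0%) wells.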

Assay [5] in a line: Quantitative High-Throughput drug screen in 47 multiple myeloma cell lines against the NCATS MIPE library collection: JJN3_DSMZ cell viability assay (AID 1918966; also: nearly all actives have a fitted effect of over 50% in size). In outline:
as §2

A short description of assay [6]: Quantitative High-Throughput drug screen in 47 multiple myeloma cell lines against the NCATS MIPE library collection: Karpas25_ECACC cell viability assay (AID 1918968; also: nearly all actives have a fitted effect of over 35% in size). In outline:
as §2

Assay [7] in a line: Quantitative High-Throughput drug screen in 47 multiple myeloma cell lines against the NCATS MIPE library collection: KMS27_JCRB cell viability assay (AID 1918970). Also: nearly all actives have a fitted effect of over 30% in size. In outline:
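ATP-based viability (CellTiter-Glo luminescence) is measured in cells treated 48 h with approved and investigational drugs at 37 °C. Controls are DMSO-only wells for full viability and media-only wells for none.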

Assay [8] in a line: Quantitative High-Throughput drug screen in 47 multiple myeloma cell lines against the NCATS MIPE library collection: KMS12BM_JCRB cell viability assay (AID 1918971). Also: nearly all actives have a fitted effect of over 35% in size. In short, it runs like this: (§4)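 We plated 500 myeloma cells per well, pinned in MIPE 4.0 compounds, and incubated for 48 hours at 37C. ATP was then quantified with CellTiter-Glo, with DMSO and media-only wells defining 100% and 0%.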

Assay [9] can be described thus: Quantitative High-Throughput drug screen in 47 multiple myeloma cell lines against the NCATS MIPE library collection: KMS12PE_JCRB cell viability assay (AID 1918972). Also: nearly all actives have a fitted effect of over 30% in size. In outline:
as §3

Assay [10] in a line: Quantitative High-Throughput drug screen in 47 multiple myeloma cell lines against the NCATS MIPE library collection: KMS26_JCRB cell viability assay (AID 1918975). Also: nearly all actives have a fitted effect of over 45% in size. In short, it runs like this:
as §4

Assay [11] can be described thus: Quantitative High-Throughput drug screen in 47 multiple myeloma cell lines against the NCATS MIPE library collection: MMM1_PLB cell viability assay (AID 1918976). Also: nearly all actives have a fitted effect of over 35% in size. In short, it runs like this:
(§5)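 Myeloma cells (500/well) treated with MIPE 4.0 compounds for 48 h at 37 °C, 5% CO2. Viability read as ATP via CellTiter-Glo luminescence after 5 min at RT; DMSO-only wells = 100%, media-only = 0% viability.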

Assay [12] is described as follows: Quantitative High-Throughput drug screen in 47 multiple myeloma cell lines against the NCATS MIPE library collection: MOLP8_DSMZ cell viability assay (AID 1918977). Also: nearly all actives have a fitted effect of over 45% in size. In outline: as §5
Assay [13] can be described thus: Quantitative High-Throughput drug screen in 47 multiple myeloma cell lines against the NCATS MIPE library collection: NCIH929_DSMZ cell viability assay (AID 1918978). Also: nearly all actives have a fitted effect of over 35% in size. In outline: as §5
The nature of assay [14]: Quantitative High-Throughput drug screen in 47 multiple myeloma cell lines against the NCATS MIPE library collection: OCIMY1_PLB cell viability assay (AID 1918979). Also: nearly all actives have a fitted effect of over 35% in size. In outline: as §5
A short description of assay [15]: Quantitative High-Throughput drug screen in 47 multiple myeloma cell lines against the NCATS MIPE library collection: MM1S_ATCC cell viability assay (AID 1918980). Also: nearly all actives have a fitted effect of over 45% in size. In short, it runs like this: as §5
Assay [16] is described as follows: Quantitative High-Throughput drug screen in 47 multiple myeloma cell lines against the NCATS MIPE library collection: MM1R_ATCC cell viability assay (AID 1918981). Also: nearly all actives have a fitted effect of over 35% in size. In short, it runs like this: as §5
A short description of assay [17]: Quantitative High-Throughput drug screen in 47 multiple myeloma cell lines against the NCATS MIPE library collection: H1112_PLB cell viability assay (AID 1918967; also: nearly all actives have a fitted effect of over 30% in size). In short, it runs like this: as §2
A short description of assay [18]: Quantitative High-Throughput drug screen in 47 multiple myeloma cell lines against the NCATS MIPE library collection: KMS21BM_JCRB cell viability assay (AID 1918974). The conditions noted are these: ATP luminescence, 48 h; viability: at 45.8 µM (top of the series). In outline: as §2
Assay [19] can be described thus: Quantitative High-Throughput drug screen in 47 multiple myeloma cell lines against the NCATS MIPE library collection: Karpas417_ECACC cell viability assay (AID 1918961). The conditions noted are these: Karpas417 myeloma viability, CellTiter-Glo ATP luminescence, 48 h; viability (% of DMSO): at 45.8 µM (top of the series). In short, it runs like this: as §3
Potency is read from the fitted curve at half-maximal effect.

On to `CC(C)C[C@H](NC(=O)[C@H](CCc1ccccc1)NC(=O)CN1CCOCC1)C(=O)N[C@@H](Cc1ccccc1)C(=O)N[C@@H](CC(C)C)C(=O)[C@@]1(C)CO1`, for which the Potency in [1] is 0.001 µM (active); in assay [2], 0.0235 µM (active); in [3], 0.0074 µM (active); in [4], 0.001 µM (active); in assay [5] it was 0.0074 µM (active); in assay [6] it was 0.001 µM (active). For the same molecule, the Potency is 0.001 µM (active) in assay [7]; 0.0053 µM (active) in assay [8]; 0.001 µM (active) in assay [9]; 0.0132 µM (active) in assay [10]; 0.0833 µM (active) in assay [11]; 0.0019 µM (active) in assay [12]. In addition, the Potency in assay [13] was 0.001 µM (active); in assay [14], 0.0093 µM (active); in assay [15], 0.0023 µM (active); in assay [16] it was 0.0037 µM (active).
For `Cc1cccc(N(C)C(=S)Oc2ccc3ccccc3c2)c1`, the Potency entry in assay [1], in assay [2], in [4], in [5], in assay [17] and in [8] was “inactive” each time. The Potency result in [10], in [13], in assay [14] and in assay [16] was “inactive” throughout.
As for `O=C(N[C@H](CO)[C@H](O)c1ccc([N+](=O)[O-])cc1)C(Cl)Cl`, the Potency result in [1], in assay [2], in assay [5], in assay [17], in assay [6] and in assay [7] was “inactive” each time. The Potency result in [8], in [9], in assay [10], in [12], in assay [13] and in assay [14] was “inactive” each time. The Potency entry in assay [15] and in assay [16] was “inactive” in each case.
As to `CN(C)CCc1c[nH]c2ccc(CS(=O)(=O)N3CCCC3)cc12`, the results for the Potency in assay [1], in [4] and in [7] were 16.6 µM (active), 0.0074 µM (active) and 23.5 µM (active), respectively. For the same molecule, the Potency entry in assay [2], in assay [3], in [17], in assay [8], in [10] and in [13] was “inactive” throughout. For the same molecule, the Potency result in [14] is “inactive”.
Regarding `CNC1CCCN(c2c(F)cc3c(=O)c(C(=O)O)cn(C4CC4)c3c2OC)C1` (stereo not drawn), the Potency entry in assay [1], in [2], in assay [3], in assay [8], in assay [14] and in assay [16] was “inactive” throughout. The values for the Potency in assay [6], in assay [13] and in assay [15] were 9.35 µM (active), 1.48 µM (active) and 11.8 µM (active), respectively.
On to `O=C(O)CSCC(=O)NC1CCSC1=O` (stereo not drawn), for which the Potency entry in assay [1], in assay [2], in assay [17], in assay [6], in assay [7] and in assay [8] was “inactive” in each case. The Potency entry in assay [9], in [10], in assay [12], in [13], in assay [14] and in [15] was “inactive” throughout.
Take `CCOC(=O)[C@H](CCc1ccccc1)N[C@H]1CCc2ccccc2N(CC(=O)O)C1=O`: the Potency was 37.2 µM (active) in assay [1]; 20.9 µM (active) in assay [2]; 14.8 µM (active) in assay [4]; 23.5 µM (active) in assay [5]; 23.5 µM (active) in assay [17]; 20.9 µM (active) in assay [6]. Further, the Potency was 9.35 µM (active) in assay [7]; 29.6 µM (active) in [8]; 8.33 µM (active) in assay [9]; 9.35 µM (active) in assay [18]; 18.7 µM (active) in [11]; 18.7 µM (active) in assay [12]. In addition, the Potency in assay [13] is 26.4 µM (active); in assay [14], 23.5 µM (active); in assay [15], 8.33 µM (active); in assay [16], 20.9 µM (active).
With `COc1cnc(NS(=O)(=O)c2ccc(N)cc2)nc1`, the Potency in assay [19] is 11.8 µM (active); in assay [9] it was 14.8 µM (active); in assay [15], 29.6 µM (active). Also, the Potency entry in [2], in assay [17], in assay [10], in assay [12], in [14] and in assay [16] was “inactive” each time.
Take `CNNCc1ccc(C(=O)NC(C)C)cc1`: the Potency result in assay [1], in assay [2], in assay [3], in assay [17], in assay [7] and in [9] was “inactive” throughout. Moreover, the Potency result in assay [13] and in assay [14] was “inactive” in each case. For the same molecule, the Potency was 5.26 µM (active) in assay [6]; 4.69 µM (active) in [8]; 2.35 µM (active) in assay [18]; 18.7 µM (active) in assay [10]; 8.33 µM (active) in assay [11]; 11.8 µM (active) in assay [16].
Take `COc1ccccc1OCC(O)COC(N)=O` (stereo not drawn): the Potency result in assay [1], in assay [2], in assay [3], in [17], in assay [6] and in assay [7] was “inactive” each time. Also, the Potency entry in assay [8], in [9], in assay [10], in assay [12] and in assay [13] was “inactive” each time.
On to `CCOC(=O)c1ccc(OC(=O)CCCCCN=C(N)N)cc1`, for which the Potency entry in [19], in assay [3], in [4], in assay [17], in assay [6] and in [8] was “inactive” throughout. Besides, the Potency entry in assay [9], in [12], in assay [13], in assay [14] and in assay [16] was “inactive” each time.
In the case of `CCC(C)(C)c1ccc(CC(C)CN2C[C@@H](C)O[C@@H](C)C2)cc1` (stereo partly drawn), the Potency entry in assay [19], in assay [9] and in assay [13] was “inactive” in each case.
Regarding `Cc1noc(NS(=O)(=O)c2ccc(N)cc2)c1C`, the Potency entry in [19], in assay [2], in assay [17], in assay [6], in [9] and in [18] was “inactive” each time. Moreover, the Potency entry in [10], in assay [13] and in assay [14] was “inactive” in each case.
As for `Cc1cc(NS(=O)(=O)c2ccc(N)cc2)no1`, the Potency entry in assay [1], in [2], in assay [17], in [6], in assay [7] and in assay [8] was “inactive” each time. Also, the Potency result in assay [9], in [18], in assay [10], in assay [12], in [14] and in [16] was “inactive” in each case. For the same molecule, the Potency in assay [15] was 9.35 µM (active).
As to `CN1CCCC(n2nc(Cc3ccc(Cl)cc3)c3ccccc3c2=O)CC1` (stereo not drawn), the Potency in assay [1] was 6.62 µM (active); in assay [2], 14.8 µM (active); in [4], 1.32 µM (active); in assay [17], 1.87 µM (active); in [6] it was 1.32 µM (active); in assay [8], 4.18 µM (active). Also, the Potency in assay [10] is 3.72 µM (active); in assay [11] it was 8.33 µM (active); in [13], 0.935 µM (active); in assay [15] it was 0.662 µM (active); in assay [16] it was 2.35 µM (active).
